The text below walks through data of PubChem BioAssay (EPA / NIEHS).

The nature of assay [1]: ATG_E_Box_CIS: Attagene CIS-FACTORIAL HepG2 Assay for human Enhancer Box (E-box) (AID 2282936). The conditions noted are these: HepG2 E-box cis-reporter transcription, actives raise or lower the signal. The essentials:
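In this cell-based setup, HepG2 cells bearing transfected promoter-driven reporter units were exposed to chemicals for 24 h; reporter transcripts were amplified, 6-FAM-labelled, cut with HpaI and sized by capillary electrophoresis.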

The nature of assay [2]: ATG_M_61_CIS: Attagene CIS-FACTORIAL HepG2 Assay for M61 Transcription Factor (Internal Marker) (AID 2282937). The note with it: HepG2 Attagene CIS-FACTORIAL M61 internal marker reporter; actives raise or lower the signal. The method in brief: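 Transfect HepG2 with MRTUs; dose 24 h; isolate RNA; reverse-transcribe with DNase I treatment; PCR-amplify, FAM-label and cut with HpaI for 2 h at 37 C; resolve by CE. Bidirectional fitting against DMSO.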

Assay [3] is described as follows: ATG_EGR_CIS: Attagene CIS-FACTORIAL HepG2 Assay for human Early Growth Response 1 (EGR1) (AID 2282938). The note with it: HepG2 Attagene CIS-FACTORIAL EGR reporter mRNA; actives raise or lower the signal. The method in brief: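 After a 24 h treatment of transiently transfected HepG2 cells, total RNA was reverse-transcribed and reporter sequences PCR-amplified, labelled and run on capillary electrophoresis. Reporters sit under cis-regulatory promoters sensing endogenous factors.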

Assay [4] in a line: ATG_M_19_CIS: Attagene CIS-FACTORIAL HepG2 Assay for M19 Transcription Factor (Internal Marker) (AID 2282939). The note with it: HepG2 Attagene CIS-FACTORIAL M19 internal marker reporter; actives raise or lower the signal. The method in brief:
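Signals come from fluorescence of labelled reporter-specific PCR fragments resolved by capillary electrophoresis, following 24 h treatment of HepG2 cells transfected with cis-promoter reporter units; activity was fitted in both directions relative to DMSO.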

The nature of assay [5]: ATG_Ets_CIS: Attagene CIS-FACTORIAL HepG2 Assay for human Erythroblast Transformation Specific (ETS) (AID 2282941). The conditions noted are these: HepG2 ETS cis-reporter transcription, actives raise or lower the signal. The method in brief: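 RT-PCR/capillary electrophoresis fluorescence read-out of reporter mRNA; HepG2 transient multi-reporter transfection; 24 h compound exposure; gain or loss of signal fitted bidirectionally relative to DMSO.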

Assay [6] concerns the target Hepatocyte nuclear factor 3-beta (Homo sapiens) (UniProt Q9Y261). The assay can be described thus: ATG_FoxA2_CIS: Attagene CIS-FACTORIAL HepG2 Assay for human Forkhead box A2 (FOXA2) (AID 2282942). The conditions noted are these: HepG2 cis-reporter transcription factor activity, 24 h; actives raise or lower the signal. The essentials:
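24 h dosing of HepG2 bearing cis-reporter constructs; mRNA readout by RT-PCR/CE fluorescence; bidirectional fit, DMSO baseline.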

Assay [7] is described as follows: ATG_FoxO_CIS: Attagene CIS-FACTORIAL HepG2 Assay for human Forkhead box O (FoxO) (AID 2282943). The conditions noted are these: HepG2 Attagene cis-reporter, FoxO element, mRNA; actives raise or lower the signal. The method in brief:
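Read-out: fluorescence of 6-FAM-labelled reporter cDNA fragments resolved by capillary electrophoresis. Transiently transfected HepG2 cells were dosed for 24 h; activity fitted in both directions relative to DMSO controls.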

Assay [8] can be described thus: ATG_GATA_CIS: Attagene CIS-FACTORIAL HepG2 Assay for human GATA Binding Protein (AID 2282944). The conditions noted are these: HepG2 GATA cis-element reporter, Attagene multiplex mRNA; actives raise or lower the signal. The essentials: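 After transfecting HepG2 cells with multiple cis-regulated reporter units, chemicals are dosed for 24 h; isolated RNA undergoes RT-PCR and fluorescent labeling before capillary electrophoresis, with activity expressed against DMSO.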

Assay [9] is described as follows: ATG_GLI_CIS: Attagene CIS-FACTORIAL HepG2 Assay for human Zinc Finger Protein GLI1 (AID 2282945). The note with it: HepG2, Attagene cis-factorial reporter mRNA, GLI element; actives raise or lower the signal. The method in brief:
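Transiently transfected HepG2 cells report endogenous transcription factor activity via cis-element-driven reporter units. After 24 h compound exposure, reporter mRNA was measured by RT-PCR with capillary electrophoresis; bidirectional fitting against DMSO baseline.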

Assay [10] can be described thus: ATG_ISRE_CIS: Attagene CIS-FACTORIAL HepG2 Assay for human Interferon Regulatory Factor 1 (IRF1) binding to an Interferon-Stimulated Response Element (ISRE) (AID 2282948). The conditions noted are these: HepG2 ISRE cis-reporter (Attagene), mRNA transcription readout; actives raise or lower the signal. The method in brief: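 Read-out: fluorescent RT-PCR products resolved by capillary electrophoresis, reporting endogenous transcription factor activity via ISRE-driven reporter mRNA in transfected HepG2 cells dosed for 24 h; gain or loss fitted relative to DMSO.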

Assay [11] in a line: ATG_M_06_CIS: Attagene CIS-FACTORIAL HepG2 Assay for M06 Transcription Factor (Internal Marker) (AID 2282950). The conditions noted are these: HepG2 Attagene CIS-FACTORIAL M06 internal marker reporter; actives raise or lower the signal. The method in brief:
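HepG2 liver cells, 24 h exposure. Reporter transcripts from transfected cis-element constructs quantified by RT-PCR/capillary electrophoresis fluorescence. Bidirectional curve fit against DMSO.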

The target in assay [12] is Hypoxia-inducible factor 1-alpha (Homo sapiens) (UniProt Q16665). As to the kind of experiment: ATG_HIF1a_CIS: Attagene CIS-FACTORIAL HepG2 Assay for human Hypoxia Inducible Factor 1 (HIF1A) (AID 2282951). The conditions noted are these: HepG2 Attagene cis-factorial HIF1a reporter transcription; actives raise or lower the signal. The essentials:
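After 24 h chemical exposure of reporter-transfected HepG2 cells, reporter cDNA was PCR-amplified, labelled by 6-FAM primer extension (2 min 95 C, 20 s 68 C, 10 min 72 C), HpaI-cut (2 h, 37 C) and analysed by CE.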

The target of assay [13] is Hepatocyte nuclear factor 6 (Homo sapiens) (UniProt Q9UBC0). The assay can be described thus: ATG_HNF6_CIS: Attagene CIS-FACTORIAL HepG2 Assay for human Hepatocyte Nuclear Factor 6 (HNF6) (AID 2282952). The conditions noted are these: HepG2 Attagene cis-factorial HNF6 reporter transcription; actives raise or lower the signal. The method in brief: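 Endogenous factor activity read in transiently transfected HepG2 via promoter-regulated reporter transcripts. RNA harvested 24 h post-dosing, reverse-transcribed, PCR-amplified, FAM-labelled, HpaI-digested and resolved by capillary electrophoresis; fitted in both directions against DMSO.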

Assay [14] addresses Heat shock factor protein 1 (Homo sapiens) (UniProt Q00613). The assay can be described thus: ATG_HSE_CIS: Attagene CIS-FACTORIAL HepG2 Assay for human Heat Shock Transcription Factor 1 (HSE) (AID 2282953). The conditions noted are these: HepG2 HSE cis-reporter, Attagene RNA transcription; actives raise or lower the signal. The method in brief: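 Endogenous transcription factor activity captured via cis-promoter reporter units transfected into HepG2; treatment lasted 24 h. Fluorescence intensity of reporter fragments analysed with bidirectional curve fitting, DMSO baseline.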

The nature of assay [15]: ATG_MRE_CIS: Attagene CIS-FACTORIAL HepG2 Assay for human Metal Responsive Element (MRE) (AID 2282954). The note with it: HepG2 MRE cis-reporter transcription, Attagene multiplex; actives raise or lower the signal. The essentials: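 Measured here is mRNA induction from an MRE cis-element reporter in HepG2 after 24 h, quantified by fluorescence of labelled RT-PCR products on capillary electrophoresis; gain- and loss-of-signal fits use DMSO as baseline.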

A short description of assay [16]: ATG_GRE_CIS: Attagene CIS-FACTORIAL HepG2 Assay for human Glucocorticoid Response Elements (GRE) (AID 2282947). The conditions noted are these: HepG2 GRE cis-reporter, Attagene multiplex mRNA; actives raise or lower the signal. The method in brief:
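Fluorescence intensity of reporter-specific cDNA fragments, separated by capillary electrophoresis, provides the signal. Constructs carry cis-regulating promoters in transiently transfected HepG2 liver cells; 24 h incubation; fitting is bidirectional against DMSO.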

Assay [17] in a line: ATG_M_32_CIS: Attagene CIS-FACTORIAL HepG2 Assay for M32 Transcription Factor (Internal Marker) (AID 2282949).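 Further: background control marker of the multiplexed CIS panel rather than a real target.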 The note with it: HepG2 Attagene cis-factorial M32 reporter, mRNA; actives raise or lower the signal. The method in brief: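 HepG2 transfectants (cis-regulated reporter transcription units) dosed 24 h. Reporter mRNA by RT-PCR plus CE, analysed as gain or loss relative to DMSO.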

Assay [18] can be described thus: ATG_PBREM_CIS: Attagene CIS-FACTORIAL HepG2 Assay for human Phenobarbital-responsive Enhancer Module (PBREM) (AID 2282955). The note with it: HepG2 PBREM cis-reporter, Attagene multiplexed transcription; actives raise or lower the signal. The essentials:
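Measures endogenous factor action on a phenobarbital-responsive enhancer module. HepG2 transiently carrying cis reporters, 24 h treatment, mRNA read-out by RT-PCR plus capillary electrophoresis.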

The target in assay [19] is Bile acid receptor (Homo sapiens) (UniProt Q96RI1). As to the kind of experiment: ATG_IR1_CIS: Attagene CIS-FACTORIAL HepG2 Assay for human Nuclear Receptor Subfamily 1 Group H Member 4 (NR1H4), IR1 submotif (AID 2282946). The conditions noted are these: IR1 reporter transcription, actives raise or lower the signal. The essentials:
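Fluorescence of capillary-separated, HpaI-digested RT-PCR reporter products gave IR1-element mRNA induction in HepG2 cells 24 h after dosing. Endogenous transcription factors drove the cis-regulated reporters; activity was fitted bidirectionally against DMSO.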

SMILES strings stand for the structures. Calls of active or inactive are those of the source. How the source made its calls: active means hit-call score of the fitted dose curve at least 0.9, where 1 is the maximum; inactive means score below 0.9.

Hepatocyte nuclear factor 3-beta (Homo sapiens), sequence (Q9Y261 whole entry, looked up): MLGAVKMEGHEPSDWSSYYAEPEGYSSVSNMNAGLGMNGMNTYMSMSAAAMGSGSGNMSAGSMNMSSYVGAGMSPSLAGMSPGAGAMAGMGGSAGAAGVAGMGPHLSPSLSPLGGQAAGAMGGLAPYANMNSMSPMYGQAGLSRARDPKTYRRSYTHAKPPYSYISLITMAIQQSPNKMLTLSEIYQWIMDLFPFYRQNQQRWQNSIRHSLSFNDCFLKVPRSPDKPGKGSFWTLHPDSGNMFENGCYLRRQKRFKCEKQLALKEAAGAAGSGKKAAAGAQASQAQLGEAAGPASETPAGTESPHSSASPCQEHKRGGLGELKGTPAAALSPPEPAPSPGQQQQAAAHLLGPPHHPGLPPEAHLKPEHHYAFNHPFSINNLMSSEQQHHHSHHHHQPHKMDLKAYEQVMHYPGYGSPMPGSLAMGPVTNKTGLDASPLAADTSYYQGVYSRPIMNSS
Hypoxia-inducible factor 1-alpha (Homo sapiens), sequence (Q16665 whole entry, looked up): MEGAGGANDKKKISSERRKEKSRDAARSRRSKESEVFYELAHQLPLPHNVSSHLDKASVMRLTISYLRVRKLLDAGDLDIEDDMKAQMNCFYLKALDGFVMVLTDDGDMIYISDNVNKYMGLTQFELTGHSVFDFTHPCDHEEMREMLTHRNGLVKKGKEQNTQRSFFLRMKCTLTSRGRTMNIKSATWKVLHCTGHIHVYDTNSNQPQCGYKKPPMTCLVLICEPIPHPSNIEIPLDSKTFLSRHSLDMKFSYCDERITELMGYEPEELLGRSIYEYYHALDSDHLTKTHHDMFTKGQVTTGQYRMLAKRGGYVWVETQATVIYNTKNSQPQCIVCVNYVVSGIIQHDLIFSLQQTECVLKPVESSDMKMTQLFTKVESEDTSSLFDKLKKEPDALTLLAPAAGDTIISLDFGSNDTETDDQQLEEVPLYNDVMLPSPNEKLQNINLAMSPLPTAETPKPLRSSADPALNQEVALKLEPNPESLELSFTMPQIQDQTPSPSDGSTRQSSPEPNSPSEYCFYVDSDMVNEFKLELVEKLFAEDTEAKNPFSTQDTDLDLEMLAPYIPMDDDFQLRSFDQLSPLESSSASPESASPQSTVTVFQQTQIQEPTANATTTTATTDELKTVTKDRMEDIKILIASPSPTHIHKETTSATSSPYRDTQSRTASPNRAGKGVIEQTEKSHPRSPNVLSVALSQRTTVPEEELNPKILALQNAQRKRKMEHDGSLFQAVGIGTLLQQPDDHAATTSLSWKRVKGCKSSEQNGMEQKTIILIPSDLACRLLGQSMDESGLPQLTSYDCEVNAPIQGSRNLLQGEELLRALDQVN
Hepatocyte nuclear factor 6 (Homo sapiens), sequence (Q9UBC0 whole entry, looked up): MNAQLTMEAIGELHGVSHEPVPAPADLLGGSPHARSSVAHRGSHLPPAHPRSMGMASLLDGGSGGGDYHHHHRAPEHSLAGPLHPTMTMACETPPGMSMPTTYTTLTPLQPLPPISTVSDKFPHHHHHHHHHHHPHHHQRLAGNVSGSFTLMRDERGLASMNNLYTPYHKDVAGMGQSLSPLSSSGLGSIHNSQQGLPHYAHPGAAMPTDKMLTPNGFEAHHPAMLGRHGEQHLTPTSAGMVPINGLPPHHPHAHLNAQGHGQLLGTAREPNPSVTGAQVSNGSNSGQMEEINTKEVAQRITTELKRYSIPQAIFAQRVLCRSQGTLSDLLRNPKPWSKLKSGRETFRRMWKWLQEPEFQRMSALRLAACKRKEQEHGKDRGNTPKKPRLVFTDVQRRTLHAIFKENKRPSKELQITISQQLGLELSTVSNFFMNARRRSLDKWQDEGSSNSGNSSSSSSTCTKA
Heat shock factor protein 1 (Homo sapiens), sequence (Q00613 whole entry, looked up, the tested form may be a part): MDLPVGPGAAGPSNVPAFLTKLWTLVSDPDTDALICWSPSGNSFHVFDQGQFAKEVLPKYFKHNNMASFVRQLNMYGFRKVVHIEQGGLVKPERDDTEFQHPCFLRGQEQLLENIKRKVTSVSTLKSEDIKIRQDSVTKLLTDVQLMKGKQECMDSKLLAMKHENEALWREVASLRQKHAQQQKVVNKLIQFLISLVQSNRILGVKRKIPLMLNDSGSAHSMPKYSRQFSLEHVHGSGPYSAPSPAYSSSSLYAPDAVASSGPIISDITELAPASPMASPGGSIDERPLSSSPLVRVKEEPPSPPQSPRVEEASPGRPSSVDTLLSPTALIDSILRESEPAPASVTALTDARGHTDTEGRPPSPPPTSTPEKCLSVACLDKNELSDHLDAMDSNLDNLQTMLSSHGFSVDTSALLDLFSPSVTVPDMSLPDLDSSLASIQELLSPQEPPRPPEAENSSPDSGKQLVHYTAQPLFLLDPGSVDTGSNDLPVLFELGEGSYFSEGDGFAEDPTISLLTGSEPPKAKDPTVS
Bile acid receptor (Homo sapiens), sequence (Q96RI1 whole entry, looked up): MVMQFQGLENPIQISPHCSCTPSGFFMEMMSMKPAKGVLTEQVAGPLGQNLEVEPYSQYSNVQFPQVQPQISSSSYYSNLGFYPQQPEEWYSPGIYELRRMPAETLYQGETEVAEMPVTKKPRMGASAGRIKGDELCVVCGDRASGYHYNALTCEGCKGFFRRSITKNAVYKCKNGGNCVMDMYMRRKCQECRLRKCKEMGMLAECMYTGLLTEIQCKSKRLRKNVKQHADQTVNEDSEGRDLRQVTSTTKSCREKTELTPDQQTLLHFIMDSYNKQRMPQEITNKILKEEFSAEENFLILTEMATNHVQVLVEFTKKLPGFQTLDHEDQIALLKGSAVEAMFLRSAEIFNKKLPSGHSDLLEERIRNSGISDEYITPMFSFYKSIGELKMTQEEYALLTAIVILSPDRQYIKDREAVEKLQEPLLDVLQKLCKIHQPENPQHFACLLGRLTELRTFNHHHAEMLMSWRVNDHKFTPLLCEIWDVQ

Consider `C/C=C(\C)C(=O)OCc1ccccc1`, for which the result in [1], in [2], in assay [3], in assay [4], in assay [5] and in assay [6] was inactive. In addition, the result in [7], in assay [8], in [9], in assay [10], in assay [11] and in assay [12] was inactive. Further, the outcome in assay [13], in [14] and in assay [15] was inactive.
For the compound `Cc1ccc(C(C)C)cc1O`, the result in assay [1], in [2], in assay [3], in assay [4], in [5] and in [6] was inactive. In addition, the compound was called inactive in assay [7], in assay [9], in assay [16], in assay [10], in assay [11] and in assay [12]. The call in assay [13], in assay [14] and in [15] was inactive.
Take `CCCCOCCOCCSC#N`: the result in assay [1], in assay [2], in assay [3], in assay [4], in assay [5] and in assay [6] was inactive. In addition, the call in assay [7], in assay [8], in [9], in assay [10], in [17] and in assay [11] was inactive. Further, the compound was classed as inactive in assay [12], in assay [13], in [15] and in assay [18].
As for `O=C1C(c2[nH]c3ccc(S(=O)(=O)O)cc3c2O)=Nc2ccc(S(=O)(=O)O)cc21`, the result in assay [1], in assay [2], in assay [3], in [4], in assay [5] and in assay [6] was inactive. For the same compound, the compound was called inactive in [7], in [8], in [10], in assay [17], in assay [11] and in [12]. Besides, the call in assay [13], in assay [14] and in assay [15] was inactive.
In the case of `CC(C)=CCC/C(C)=C/COC=O`, the result in [1], in assay [2], in [3], in assay [4], in assay [6] and in [7] was inactive. The outcome in assay [8], in [9], in assay [10], in assay [17], in assay [11] and in assay [12] was inactive. For the same compound, the compound was classed as inactive in assay [13], in assay [14], in assay [15] and in assay [18].
`O=C[C@H](O)[C@H](O)[C@H](O)CO`: the outcome in assay [1], in assay [2], in assay [3], in assay [4], in assay [5] and in assay [6] was inactive. Besides, the compound was classed as inactive in assay [7], in [8], in assay [9], in assay [10], in [11] and in [12]. Also, the outcome in [13], in assay [14], in [15] and in [18] was inactive.
As for `C=CC(=O)OCCn1c(=O)n(CCOC(=O)C=C)c(=O)n(CCOC(=O)C=C)c1=O`, the AC50 in assay [1] was 18.9 µM (active); in [3], 11.2 µM (active); in [6], 52.4 µM (active); in assay [19], 24.4 µM (active); in assay [10] it was 13 µM (active); in assay [12], 16.8 µM (active). Moreover, the AC50 is 54.2 µM (active) in assay [14] and 9.48 µM (active) in assay [15]. The outcome in assay [2], in assay [4], in [7], in assay [8], in assay [9] and in assay [17] was inactive. Besides, the compound was classed as inactive in assay [11], in assay [13] and in [18].
For `CNCCO`, the outcome in [1], in [2], in assay [3], in assay [4], in [5] and in assay [6] was inactive. Besides, the compound was classed as inactive in assay [7], in [8], in assay [19], in [10], in assay [17] and in [11]. Moreover, the compound was classed as inactive in [12], in assay [13], in [14] and in [15].

A word on the AC50: it is the concentration at which the activity in the assay is half-maximal.
